Shown are actives, neighbours in structure and some others; about 6.3% of the full set was active somewhere.
VP16 counter: Gal4-VP16 reporter inhibition counter-screen; hit rate 3.5% among 310,000; AID 2546; Potency, µM (titrated, usually from 53.6 µM), for inactives: at the top dose activity, negative = inhibition, hits mostly inhibitors; Drosophila S2 Gal4-VP16 UAS-luciferase, luminescence, 20 h;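 also: Gal4-VP16 expression switched on by copper sulfate through the metallothionein promoter; % is scaled to controls: 0 for no effect and ±100 for the full control effect; nearly all actives have a fitted effect of over 50% in size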
ATXN2 expr inh: inhibitors of ATXN2 expression | AID 1745845 | HEK-293 ATXN2-luciferase reporter, luminescence, 24 h | Potency, µM (highest dose often 57 µM), for the others: top-dose activity change, negative = inhibition, hits mostly inhibitors | hit rate 0.72% among 360,000; also: % is scaled to controls: 0 for no effect and ±100 for the full control effect; nearly all actives have a fitted effect of over 55% in size
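ATXN2-luciferase reporter cells (luciferase flanked by upstream and downstream ATXN2 gene portions) were treated 24 h at 37 °C with compounds at up to 57 uM. SteadyGlo luminescence gave expression; GF-AFC fluorescence gave viability.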
RORgamma inh: inhibitors of mouse ROR gamma transcriptional activity; hit rate 5.4% among 310,000; AID 2551; Drosophila S2 Gal4-RORgamma UAS-luciferase reporter, 20 h; Potency, µM (titrated, usually from 53.6 µM), without a hit: top-dose activity change, negative = inhibition, hits mostly inhibitors; also: % is scaled to controls: 0 for no effect and ±100 for the full control effect; nearly all actives have a fitted effect of over 60% in size
Target sequence (P51450 whole entry, looked up, the tested form may be a part): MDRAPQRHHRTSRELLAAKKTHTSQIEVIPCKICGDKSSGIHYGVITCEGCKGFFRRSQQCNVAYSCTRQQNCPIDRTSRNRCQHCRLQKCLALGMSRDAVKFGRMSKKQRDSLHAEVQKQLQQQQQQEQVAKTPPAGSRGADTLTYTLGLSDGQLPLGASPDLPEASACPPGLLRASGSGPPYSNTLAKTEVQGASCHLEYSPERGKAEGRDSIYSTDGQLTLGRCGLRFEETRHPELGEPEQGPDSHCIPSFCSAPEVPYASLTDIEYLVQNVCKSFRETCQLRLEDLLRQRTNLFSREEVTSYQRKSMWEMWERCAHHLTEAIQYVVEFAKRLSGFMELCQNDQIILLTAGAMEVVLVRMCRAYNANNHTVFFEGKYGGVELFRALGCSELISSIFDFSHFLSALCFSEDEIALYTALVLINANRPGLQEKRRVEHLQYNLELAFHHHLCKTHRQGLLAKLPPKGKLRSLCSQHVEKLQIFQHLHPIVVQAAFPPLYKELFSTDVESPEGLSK
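ROR gamma transcriptional activity was tracked as Gal4-UAS luciferase output in stably transfected Drosophila Schneider cells, with compound added 1 hr before 700 uM copper sulfate induction and a 20 hr ambient-temperature incubation.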
TGFb inhibitor: TGF-b pathway inhibition | HepG2 CAGA-GFP TGF-b/SMAD3 reporter, GFP fluorescence, 18 h; TGF-beta stimulated, 500 pg/mL final | Potency, µM (top dose mostly 46.1 µM), without a hit: top-dose activity, negative = inhibition, hits mostly inhibitors | hit rate 1.2% among 410,000 | AID 588855; also: % is scaled to controls: 0 for no effect and ±100 for the full control effect; nearly all actives have a fitted effect of over 65% in size
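GFP signal (ex488/em500-530) from TGF-beta-stimulated HEPG2 CAGA-GFP cells, 500 pg/mL final, 18 h at 37 degrees C in DMEM plus 1% FBS, normalized to unstimulated and DMSO-stimulated controls.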
HepG2 tox-1: kills HepG2 cells in TGF-b inhibitor counter-screen. Potency, µM (highest dose often 46.1 µM), inactives show top-dose activity change, negative = cytotoxicity, usual class: cytotoxic. hit rate 0.76% among 410,000. HepG2 CAGA-GFP viability, ATP luminescence, 18 h
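CellTiter-Glo luminescence gave cytotoxicity after 18 hours at 37 degrees C. The cells were HepG2 CAGA-GFP in 1% FBS DMEM, stimulated with 500 pg/mL TGF-beta after compound addition. %Activity was normalised to no-cell wells (complete cell-killing) and DMSO (no toxicity), and curves were fitted and classified.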
S2 tox: cell viability loss in ATXN counter-screen; S2 cells (HEK-293 line with an ATXN2-luciferase reporter) viability, CellTiter-Fluor protease fluorescence, 24 h; Potency, µM (top dose mostly 56.7 µM), hits mostly cytotoxic; hit rate 0.49% among 400,000; AID 651635; also: nearly all actives have a fitted effect of over 40% in size
TGFb confirm: TGF-b pathway inhibition, cherry-pick retest; shares compounds with TGFb inhibitor; hit rate 63% among 1,600; HepG2 CAGA-GFP TGF-b reporter, GFP fluorescence, 18 h; cells stimulated with TGF-beta, 500 pg/mL; Potency, µM (titrated, usually from 46.1 µM), for inactives: at the top dose activity, negative = inhibition, most hits filed as inhibitors; AID 720534; also: % is scaled to controls: 0 for no effect and ±100 for the full control effect; nearly all actives have a fitted effect of over 65% in size
HepG2 tox-2: HepG2 cytotoxicity, TGF-b inhibitor counterscreen | shares compounds with TGFb inhibitor | HepG2 CAGA-GFP viability, ATP luminescence, 18 h; cells stimulated with TGF-beta, 500 pg/mL | Potency, µM (doses to about 46.1 µM), for inactives: at the top dose activity, negative = cytotoxicity, hits mostly inhibitors | hit rate 27% among 1,600 | AID 720535; also: % is scaled to controls: 0 for no effect and ±100 for the full control effect; nearly all actives have a fitted effect of over 70% in size
TGFb CCL64 inh: orthogonal confirmation of TGF-b inhibitors in CCL64 cells | shares compounds with TGFb inhibitor | CCL64 CAGA-GFP reporter, TGF-b stimulated, GFP fluorescence, 18 h | Potency, µM (titrated, usually from 46.1 µM), without a hit: at the top dose activity, negative = inhibition, most hits filed as inhibitors | hit rate 41% among 1,600 | AID 720536; also: nearly all actives have a fitted effect of over 65% in size
COP TGFb inh: TGF-b inhibition validated with COP promoter; shares compounds with TGFb inhibitor; hit rate 3% among 1,600; AID 720537; Potency, µM (top dose mostly 46.1 µM), for the others: top-dose activity, negative = inhibition, hits mostly inhibitors; HepG2 COP-GFP TGF-b reporter, GFP fluorescence, 18 h; cells stimulated by added recombinant TGF-beta; also: nearly all actives have a fitted effect of over 70% in size
* hit, by the source's call; i = inactive; ? = inconclusive; · = no result given; [ ] = another dose, or the depositor's remark. Calls follow the shape of the dose curve; as a rule, active = well fitted curve in the direction sought with a large enough effect; inconclusive = small, poorly fitted or top-dose-only effect, or another doubt; inactive = no such curve, though single readings can be large; an effect the other way counts as inactive or inconclusive. Potency is read from the fitted curve at half-maximal effect.

SMILES	VP16 counter	ATXN2 expr inh	RORgamma inh	TGFb inhibitor	HepG2 tox-1	S2 tox	TGFb confirm	HepG2 tox-2	TGFb CCL64 inh	COP TGFb inh
O=C(OCn1ncc(Br)c(Br)c1=O)c1ccccc1Cl	5.6µM*	7.9µM*	6.3µM*	13µM*	18µM*	10µM*	·	·	·	·
Nc1nn(S(=O)(=O)c2ccccc2)cc1-c1ccc([N+](=O)[O-])cc1	35µM*	-13%	?	?	-19%	i	16µM*	0%	-29%	-1%
COC(=O)C1=C(c2ccccc2)c2ccccc2S(=O)(=O)N1CC(=O)Nc1ccccc1Cl	·	2%	·	4%	-11%	i	·	·	·	·
NC(N)=N/N=C/c1ccccc1	10%	-24%	5%	11%	11%	?	·	·	·	·
CCOC(=O)CSc1nc2sc3c(c2c(=O)n1CC)CCCC3	·	9%	·	-4%	-9%	i	·	·	·	·
Cc1ccsc1-c1cc2nc(NCCCN(C)C)n(C)c(=O)c2s1	·	-26%	·	6%	-18%	i	·	·	·	·
C=CC[C@H](CC(=O)N(CCO)Cc1ccccc1)C(=O)N[C@H](COC(=O)[C@@H](CC=C)Cc1ccc(F)cc1)Cc1c[nH]c2ccccc12	·	?	·	13µM*	-23%	?	16µM*	-23%	?	13%
CC[C@]12c3[nH]c4cc(-c5ccco5)ccc4c3CCN1C(=O)[C@@H](CC(=O)NCC13CC4CC(CC(C4)C1)C3)C[C@@H]2C(=O)N1CCN(C(=O)c2ccco2)CC1	·	?	·	13µM*	0%	?	?	-20%	?	28%
CCOc1ccc(N(CC(=O)Nc2ccccc2OCC)S(=O)(=O)c2c(C)noc2C)cc1	-6%	·	-11%	5µM*	-12%	i	6.5µM*	8%	4.1µM*	-19%
CC1(Cc2ccc3c(c2)OCO3)C(=O)Nc2c(Cl)ccc(Cl)c21 (configuration not stated)	·	-21%	·	-4%	-27%	i	·	·	·	·
COc1ccc(O)c(-c2cc(-c3ccccc3Cl)[nH]n2)c1	?	-6%	?	7.9µM*	-63%	?	18µM*	?	26µM*	30%
O=C(CN1CCCC1c1cccs1)N1CCN(S(=O)(=O)c2ccccc2)CC1 (configuration not stated)	·	0%	·	4%	-8%	i	·	·	·	·
Cc1cc(Nc2cccc([N+](=O)[O-])c2)n2c(nc3ccccc32)c1C#N	1%[0.365 µM]	8.9µM*	?	1.6µM*	-40%	?	?	?	5.2µM*	33%
CCN(CC)CCCNC(=O)c1ccc(-c2nc(CN3CCc4ccccc43)c(C)o2)cc1	·	?	·	?	-69%	?	·	·	·	·

Screening results from PubChem.
